Test results taken from publication PMC4336329 (PLoS ONE, 2015).
Screen size: about 310,000 compounds; about 2,200 (0.71%) showed an effect of 50% or more. The effect is printed as a negative number. For the sample, strong results were picked, then their nearest neighbours and some compounds at random.

The compounds below were run against human ether-à-go-go-related gene (hERG) potassium channel (human, UniProt Q12809) (assay: primary screen, population patch clamp on CHO cells stably expressing hERG; higher = less effect of the substance).
human ether-à-go-go-related gene (hERG) potassium channel, sequence (Q12809 whole entry, looked up): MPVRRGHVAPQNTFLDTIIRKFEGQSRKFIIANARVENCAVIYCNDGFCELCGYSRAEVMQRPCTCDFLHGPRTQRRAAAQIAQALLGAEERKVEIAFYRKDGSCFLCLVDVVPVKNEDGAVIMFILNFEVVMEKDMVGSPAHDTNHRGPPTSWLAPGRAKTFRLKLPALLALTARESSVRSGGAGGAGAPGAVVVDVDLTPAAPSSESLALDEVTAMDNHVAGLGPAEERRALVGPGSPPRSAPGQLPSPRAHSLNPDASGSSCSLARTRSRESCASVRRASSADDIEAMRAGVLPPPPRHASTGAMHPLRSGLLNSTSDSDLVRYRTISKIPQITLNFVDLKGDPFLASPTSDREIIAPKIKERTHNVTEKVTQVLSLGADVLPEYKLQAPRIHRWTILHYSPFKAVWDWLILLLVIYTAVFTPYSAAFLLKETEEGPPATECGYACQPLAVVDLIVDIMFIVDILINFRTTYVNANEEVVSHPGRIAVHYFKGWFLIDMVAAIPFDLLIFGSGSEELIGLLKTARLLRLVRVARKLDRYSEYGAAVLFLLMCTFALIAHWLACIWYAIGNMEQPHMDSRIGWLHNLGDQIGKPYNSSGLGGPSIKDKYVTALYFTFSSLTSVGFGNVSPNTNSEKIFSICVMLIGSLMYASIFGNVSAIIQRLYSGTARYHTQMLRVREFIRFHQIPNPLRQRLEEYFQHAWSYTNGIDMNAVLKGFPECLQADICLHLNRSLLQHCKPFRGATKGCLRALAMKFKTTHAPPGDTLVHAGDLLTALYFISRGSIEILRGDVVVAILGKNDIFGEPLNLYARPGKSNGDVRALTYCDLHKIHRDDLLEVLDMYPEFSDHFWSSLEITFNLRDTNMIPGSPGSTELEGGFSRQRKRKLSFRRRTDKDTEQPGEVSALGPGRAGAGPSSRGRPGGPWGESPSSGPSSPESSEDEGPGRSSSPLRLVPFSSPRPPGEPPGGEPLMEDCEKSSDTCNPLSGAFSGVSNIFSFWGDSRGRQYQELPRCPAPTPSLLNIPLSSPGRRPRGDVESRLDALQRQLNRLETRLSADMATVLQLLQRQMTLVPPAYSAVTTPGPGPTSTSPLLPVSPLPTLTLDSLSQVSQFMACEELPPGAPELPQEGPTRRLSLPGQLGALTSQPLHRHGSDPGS

SMILES	hERG current change (%, negative = inhibition) at 1uM
Cc1ccc(NCc2nnc(SCCN3CCCCC3)n2CC2CCCO2)c(C)c1 (stereo not drawn)	-10.7%
COc1ccc(CCNC(=O)c2ccc(CN3CCC(Cc4ccccc4)CC3)cc2)cc1OC	-3.19%
Cc1cccn2c(=O)c3cc(C(=O)NCC4CCCO4)c(=N)n(CCc4ccccc4)c3nc12 (stereo not drawn)	-84.4%
Cc1nnc2ccc(-c3cccc(NC(=O)c4ccc(Br)o4)c3)nn12	-52.2%
Cl.OC(COCC1COc2ccccc2O1)CN1CCN(c2ccccc2F)CC1 (stereo not drawn)	-19.9%
CCC(C)C(=O)N[C@@H](c1ccccc1)[C@@H](O)C(=O)O[C@H]1C[C@@]2(O)[C@@H](OC(=O)c3ccccc3)C3[C@](C)(C(=O)[C@H](OC(C)=O)C(=C1C)C2(C)C)[C@@H](O)C[C@H]1OC[C@@]31OC(C)=O (stereo partly drawn)	7.34%
CC(C)CNS(=O)(=O)c1ccc(CCC(=O)N2CCN(c3ccc(F)cc3)CC2)cc1	-9.44%
O=C(NC1CCCN(C2Cc3ccccc3C2)C1)c1ccc(F)cc1Cl (stereo not drawn)	-72.9%
COc1cc2c3nnc(-c4ccc(F)cc4)c-3cn(Cc3ccc(C)cc3)c2cc1OC	13.5%
Brc1cc2c(cc1Br)OCCOCCOCCOCCO2	-38.2%
CN1CCN(c2nc(-c3ccccc3Cl)nc3ccccc23)CC1	-19.8%
CCOc1ccc(-c2cc(C(=O)O)c3ccccc3n2)cc1	7.66%
O=c1nc2ccccc2c2n1CC(CN1CCN(c3ccc(F)cc3)CC1)N2 (stereo not drawn)	-65.6%
Cc1cc2nc3ccc(N(C)C)cc3nc2cc1N	13.3%
COc1ccc(C(=O)Nc2ccc(C(=O)N3CCOCC3)cc2)cc1OC	11.3%
COc1ccc(NC(=O)CSc2nc3ccccc3c(=O)n2CCCN2CCCCC2)c(OC)c1	-27.7%
COC(=O)c1cc(S(=O)(=O)Nc2ccc(C)c(F)c2)c[nH]1	-3.6%
CCNc1nc(CSc2ccccc2)nc2sc(C)c(C)c12	6.57%
CN(Cc1ccccc1)C(=O)N1CCOCC1	17.7%
COc1cc(O)c(C(CCN2CCCC(C)C2)c2ccc3c(c2)OCO3)c(OC)c1 (stereo not drawn)	-84.1%
CC1CCCCC1NC(=O)CN1CCC(NC(=O)c2ccc([N+](=O)[O-])cc2)CC1 (stereo not drawn)	12.1%
CN1C(CC(O)c2ccccc2)CCCC1CC(O)c1ccccc1.Cl (stereo not drawn)	-46.3%
CCN(CC)c1ccc(NC(=O)c2cc(OC)cc(OC)c2)c(C)c1	-2.35%
CC(=O)N1CCN(c2ccc(NC(=O)c3ccc(Cl)c([N+](=O)[O-])c3)cc2)CC1	5.32%
